# ± gives the standard deviation of the averaged measurements. In all, about 25,000 sequences were measured (“ln(normalized median fluorescence intensity)”: median about 8.6, highest 2% from about 10 on). Shown is part of a subset that was picked to be rich in the highest values.
# Test system: PfAP2-EXP AP2 domain (GST-tagged)
# Assay: gcPBM binding intensity (ln(normalized median fluorescence intensity)); higher = stronger DNA binding
# How it was run: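 Alexa488 anti-GST antibody, scanned at 488 nm, detected GST-tagged P. falciparum DNA-binding domains that had been expressed in E. coli and incubated for 1 h on an Agilent 4 × 180k array. The array carried primer-extended double-stranded 36-bp intergenic genomic probes and negative controls. Binding intensity is the highest Masliner-normalised natural-log median intensity across replicate spots of either orientation of each probe.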
row,Sequence,gcPBM binding intensity (ln)
1,TATAAATATAAATACACACACACACGCCAAAGCGTA [CACACA_site6181],8.49 ± 0.36
2,TTAATAAAAGCCCATGCACACCTTAGAAAGTTTTAT [CACACA_site8003],8.43 ± 0.45
3,GAATATTCACATACTTGTACATATATATATATATAT [XGTACX_site7302],10.2 ± 0.68
4,CATATTAGGACAAAGTGTACATATATATATATATAT [XGTACX_site1172],10.3 ± 0.27
5,TTTTTTTTTTTTTTTTTTAAACACCTCAAAAAAAAA [CACACA_negctrl_site807],8.04 ± 0.36
6,GTATATATGTATATGTGTACACATATTCTTAACTCA [XGTACX_site309],8.88 ± 0.33
7,ATGTACTATAGGCACACACACTCACATATATATATA [CACACA_site5745],9.96 ± 0.22
8,TATGTATTTTTTAAGTGTACCTATATATATATATAT [XGTACX_site7934],10.2 ± 0.3
9,AAAATTATATTTTATAGAAATTTAAATAAATATATA [GTGCAC_negctrl_site199],8.01 ± 0.38
10,ACACATATATAAATATGTACATATATATATATACAT [XGTACX_site1595],8.61 ± 0.23
11,ACTACATAATATTTACGTACCTAAAAAATTCTTATA [XGTACX_site509],8.51 ± 0.33
12,TTATATAAATATAAGGTGCTGGGGTTTATTACATAT [GTGCAC_site9909],9.03 ± 0.54
13,TATATATATAAATACACACACATATATATATATATA [CACACA_site4867],10.2 ± 0.25
14,TATTAAAATTAAAAAAAAAAAAAAAAGCAATAAAAA [XGTACX_negctrl_site426],8.33 ± 0.71
15,GGGGGGGGAGGGTGAATACACACGTAATAATCATAA [CACACA_site1716],10.8 ± 0.15
16,TTATATTTATAAAGGTGTACCTTAAAATGATTTTAC [XGTACX_site3774],8.19 ± 0.25
17,AACTTCTTTTTTATAACACACAAAATATATATACAA [CACACA_site282],8.69 ± 0.42
18,TTATTGTAAATATATGCATGTGCAAAATGAAAAAAA [TGCATGCA_site399],9.07 ± 0.18
19,AAAAAAATCACATAATATACTTTATTTTATTTTGTA [GTGCAC_negctrl_site562],7.89 ± 0.33
20,GTATAATATTCATATTCACACATTAAAATATATTTA [CACACA_site4879],8.49 ± 0.49
21,TATATATATATATATTGTACATATATTATTATATAT [XGTACX_site7447],10.2 ± 0.57
22,AAAAAAAAAAAAAAAAAAAAAAAAAAATATATATAT [CACACA_negctrl_site271],9.795 ± 0.049
23,ATCTAAACCTTTTGAGCACACATATATATATATATA [CACACA_site8526],9.86 ± 0.7

row,Sequence,gcPBM binding intensity (ln)
1,TATAAAATAAAAGTAAATATATATATATATATATAT [TGCATGCA_negctrl_site208],10.1 ± 0.3
2,ATAAAAAAAAGAAAAACACACACATATATATATATA [CACACA_site8243],10.2 ± 0.16
3,TACTGATCCACATTTATACACACCTCGGTTTGTAGA [CACACA_site417],8.56 ± 0.4
4,ACATAAATAAATTAATGTACATATATATTTGTATAT [XGTACX_site3160],8.36 ± 0.28
5,GGAACAAATAATATCACACATATATATATATATATA [CACACA_site5670],10.3 ± 0.23
6,ATAACACAAAATTGTTGTACACGTGTTAATAAGTGA [XGTACX_site4452],9.12 ± 0.33
7,ATATATATATATATGTGTACATATAAGATAGAAGAA [XGTACX_site3198],10.2 ± 0.35
8,CTCATAATTTCTGAACGTACGTATTTCTCATTTTTA [XGTACX_site7296],8.83 ± 0.44
9,ATAAAAAAAAATAGCACACATAAATATATTATATAT [CACACA_site767],8.66 ± 0.35
10,TATATATATTTATAATGTACACATATATGTAAATAT [XGTACX_site3695],8.51 ± 0.2
11,ATAATAAAAATATATACATGCATTATTATATATATA [TGCATGCA_site799],8.97 ± 0.16
12,TTTATATTGTTTTATTGTACATATATATTTATACAT [XGTACX_site6821],8.81 ± 0.4
13,ACAAATAAGTTTTATACACACATATAAGTAAATACA [CACACA_site4157],8.57 ± 0.29
14,ATCATATTTTTATGTGTGCACTTTTTTTTTTTTTTT [GTGCAC_site9555],9.02 ± 0.099
15,AATATTTAAGTACTGGTGCGTGTATATAATGATTAA [GTGCAC_site9633],8.665 ± 0.078
16,ATTTATTATTATATCACACATAATATATTAAATGAT [CACACA_site5821],8.28 ± 0.39
17,ATATATATATATATATGTACATATACACATGTGTGC [XGTACX_site168],10.1 ± 0.33
18,TAATGAAATATACAGAGTACATTCTGTATATAGGAT [XGTACX_site7691],8.46 ± 0.3
19,ATATAATTCAAATACAGTACATATACAATATATACA [XGTACX_site1191],8.21 ± 0.3
20,TATATTTGGTTTCATTCATTTTTATAGAAATCTCAA [CACACA_negctrl_site1412],8.48 ± 0.47
21,GGAATATATATACATACACACATATATATATATATA [CACACA_site1666],10.1 ± 0.33
22,TATTTAATTACATGAACACACATTAGATATTTTTAA [CACACA_site7405],8.14 ± 0.44

# From the supplement of paper PMC11417369
